Measured values from PubChem BioAssay (Tox21).
Records with an inconclusive call do not appear. Entries that show only a call come without a potency. Active and inactive are the calls of the source. Calls follow the shape of the full dose curve.

target: Thyrotropin receptor (Homo sapiens) (UniProt P16473); experiment: qHTS assay to identify small molecule agonists of the thyroid stimulating hormone receptor (TSHR) signaling pathway (AID 1224843); conditions: TSHR-HEK293 cells, cAMP HTRF, agonist mode, 30 min; series mostly up to 92.4 µM; also: nearly all actives have a fitted effect of over 45% in size
Sequence (P16473 whole entry, looked up): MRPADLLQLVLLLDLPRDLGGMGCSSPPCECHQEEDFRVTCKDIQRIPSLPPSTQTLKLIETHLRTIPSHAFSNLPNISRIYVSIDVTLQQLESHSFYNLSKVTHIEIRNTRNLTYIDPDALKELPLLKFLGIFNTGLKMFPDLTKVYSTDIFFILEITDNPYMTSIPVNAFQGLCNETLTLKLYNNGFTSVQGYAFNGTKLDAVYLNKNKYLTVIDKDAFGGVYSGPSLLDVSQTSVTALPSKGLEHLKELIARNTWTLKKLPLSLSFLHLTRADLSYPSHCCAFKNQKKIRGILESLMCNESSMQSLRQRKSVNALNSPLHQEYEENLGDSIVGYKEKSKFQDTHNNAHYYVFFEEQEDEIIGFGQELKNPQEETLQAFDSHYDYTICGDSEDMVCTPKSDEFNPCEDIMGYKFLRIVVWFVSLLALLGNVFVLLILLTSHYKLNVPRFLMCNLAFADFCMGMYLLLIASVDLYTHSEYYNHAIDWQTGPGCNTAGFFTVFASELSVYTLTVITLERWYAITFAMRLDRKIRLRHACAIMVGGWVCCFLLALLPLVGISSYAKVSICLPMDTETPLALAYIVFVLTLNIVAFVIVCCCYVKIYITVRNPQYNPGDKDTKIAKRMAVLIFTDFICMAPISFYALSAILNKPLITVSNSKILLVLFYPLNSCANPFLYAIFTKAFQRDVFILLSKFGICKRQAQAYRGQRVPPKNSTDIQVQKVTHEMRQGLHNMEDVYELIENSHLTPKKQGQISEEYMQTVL
Source text: National Center for Advancing Translational Sciences [NCATS]
NIH Chemical Genomics Center [NCGC]
U.S. Environmental Protection Agency [EPA]
National Institutes of Environmental Health Sciences [NIEHS]
National Toxicology Program [NTP]
U.S. Food and Drug Administration [FDA]
TSHR is the receptor for thyrotropin (thyroid stimulating hormone or TSH), a member of the glycoprotein hormone family. TSH is released by the anterior pituitary gland and is the main regulator of thyroid gland growth and development. Upon binding circulating thyrotropin, a G-protein signal cascade activates adenylyl cyclase and […] cAMP concentration is increased. cAMP is a key second messenger involved extensively in cellular signal transduction pathways associated with the majority of G-protein coupled receptors (GPCRs). The activation of these GPCRs by neurotransmitters, lipids, nucleotides, peptides and hormones results in the activation or the inhibition of plasma membrane-bound adenylate cyclase through heterotrimeric G-proteins. A cell-based TSHR assay was used to screen the Tox21 10K library for compounds that can modulate TSHR in agonist mode.
Tox21 Assay Protocol Summary:
TSHR-Hek293 cells were dispensed at 800 cells/4uL/well in 1536-well white plates using a Multidrop dispenser. […] The plates were incubated at room temperature for 30 min. 2.5 ul/well of cAMP-d2 and 2.5ul/well of anti-cAMP-cryptate was added respectively into the assay plates using a Flying Reagent Dispenser. After 1 hr incubation at room temperature, the fluorescence intensity in the plates was measured using an Envision plate reader. Each test compound was measured at 15 concentrations and in triplicates.

Row | SMILES | Potency
1 | Cc1ccccc1N=C(N)Nc1ccccc1C | inactive
2 | O=C1c2ccccc2C(=O)C1c1nc2ccccc2c(Br)c1O | inactive
3 | C[C@@H](O)[C@H]1C(=O)N2C(C(=O)O)=C([C@H]3CCCO3)S[C@H]12 | inactive
4 | CCc1ccccc1 | inactive
5 | CCCCCCCCN | inactive
6 | CC(C)C=O | inactive
7 | COC(=O)CS | inactive
8 | CCCCCCCC/C=C\CCCCCCCCO | inactive
9 | O=C1c2ccccc2C(=O)C1c1ccc(Br)cc1 | inactive
10 | CCC(C)(C)OC | inactive
11 | N#CCCN(CCO)CCO | inactive
12 | CC(C)=CCC/C(C)=C/CC/C(C)=C/C(=O)OCC(=O)[C@@]1(O)CC[C@H]2[C@@H]3CCC4=CC(=O)C=C[C@]4(C)[C@H]3[C@@H](O)C[C@@]21C | inactive
13 | C/C=C(/C(=C/C)c1ccc(O)cc1)c1ccc(O)cc1 | inactive
14 | CC1(C)S[C@@H]2[C@H](NC(=O)C(c3ccccc3)S(=O)(=O)O)C(=O)N2[C@H]1C(=O)O (stereo not given in full) | inactive
15 | O=C(/C=C/c1ccc(O)c(O)c1)O[C@@H]1C[C@@](OC(=O)/C=C/c2ccc(O)c(O)c2)(C(=O)O)C[C@@H](O)[C@@H]1O | inactive
16 | NC(=O)c1ccncc1 | inactive
17 | CCCCC(CC)COP(=O)(O)O (stereo not given) | inactive
18 | COc1cc(C(=O)NCCCCCC(=O)O)cc(OC)c1OC | inactive
19 | NCCNCCO | inactive
20 | CC(=O)Nc1ccc(C)cc1C | inactive

Row | SMILES | Potency
21 | Cc1ccc(Cl)c(Nc2ccccc2C(=O)O)c1Cl | inactive
22 | CCCC(=O)C(=O)O | inactive
23 | CCOC(C)=O | inactive
24 | Cc1ccccc1S | inactive
25 | CC(C)Nc1cccnc1N1CCN(C(=O)c2cc3cc(NS(C)(=O)=O)ccc3[nH]2)CC1 | inactive
26 | CCCCCC#CC(=O)OC | inactive
27 | O=C=Nc1ccc(Cl)c(Cl)c1 | inactive
28 | CN1CCCC(CC2c3ccccc3Sc3ccccc32)C1 (stereo not given) | inactive
29 | COc1ccccc1N1CCN(CCCCNC(=O)c2ccc(-c3ccc(C(C)=O)cc3)cc2)CC1 | inactive
30 | C=C(C)C(=O)OCCCCCCCCCCCCC | inactive
31 | COc1ccccc1N1CCN(CC(O)COc2cccc3ccccc23)CC1 (stereo not given) | inactive
32 | O=C(O)c1ccc(OCCCOc2ccc(C(=O)O)cc2)cc1 | inactive
33 | CC(O)c1ccccc1 (stereo not given) | inactive
34 | OCCOCC#CCOCCO | inactive
35 | O=C1c2ccccc2C(=O)c2c(O)c(O)cc(O)c21 | inactive
36 | O=C(O)c1cccc(-c2noc(-c3ccccc3F)n2)c1 | inactive
37 | C=C/C(C)=C/C/C=C(\C)CCC=C(C)C | inactive
38 | CC(C)=CC(=O)C=C(C)C | inactive
39 | CC(CN(C)C)C(C)(O)Cc1ccc(Cl)cc1 (stereo not given) | inactive
40 | Cc1ccco1 | inactive
